Results as given in PubChem BioAssay (EPA / NIEHS).
Inconclusive results are not listed. Active and inactive are the calls of the source. The calls were made as follows: active = hit-call score of the fitted dose curve at least 0.9, where 1 is the maximum; inconclusive = response in the unintended direction; inactive = score below 0.9.

What follows are compounds tested against Peroxisome proliferator-activated receptor gamma (Homo sapiens) (UniProt P37231) (assay: NVS_NR_hPPARg: NovaScreen (NVS) Nuclear Receptor Binding Assay for human Peroxisome Proliferator-activated Receptor gamma (PPARg) (AID 2283370)).
Peroxisome proliferator-activated receptor gamma (Homo sapiens), sequence (P37231 whole entry, looked up): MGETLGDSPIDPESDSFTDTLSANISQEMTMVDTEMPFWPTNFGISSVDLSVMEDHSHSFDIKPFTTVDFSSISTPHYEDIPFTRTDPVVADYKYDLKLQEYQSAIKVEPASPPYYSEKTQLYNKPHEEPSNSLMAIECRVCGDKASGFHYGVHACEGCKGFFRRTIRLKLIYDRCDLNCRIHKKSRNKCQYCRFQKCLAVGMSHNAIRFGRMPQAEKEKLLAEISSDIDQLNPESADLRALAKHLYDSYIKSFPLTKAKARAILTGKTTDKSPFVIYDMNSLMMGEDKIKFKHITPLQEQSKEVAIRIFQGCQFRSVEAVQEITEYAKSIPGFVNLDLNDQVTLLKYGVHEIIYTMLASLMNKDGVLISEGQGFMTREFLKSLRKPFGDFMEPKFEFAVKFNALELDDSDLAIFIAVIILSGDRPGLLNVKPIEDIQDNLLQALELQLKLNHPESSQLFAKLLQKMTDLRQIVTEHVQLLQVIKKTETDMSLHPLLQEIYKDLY
Procedure: NVS_NR_hPPARg is a biochemical, single-readout assay that uses extracted gene-proteins in a cell-free assay. Measurements were taken 2 hours after chemical dosing in a 384-well plate.NVS_NR_hPPARg is one of one assay component(s) measured or calculated from the NVS_NR_hPPARg assay. It is designed to make measurements of fluorescent polarization, a form of binding reporter, as detected with fluorescence polarization signals by Fluorescence Polarization technology.Data from the assay component NVS_NR_hPPARg was analyzed into 1 assay endpoint. This assay endpoint, NVS_NR_hPPARg, was analyzed in the positive analysis fitting direction relative to DMSO as the negative control and baseline of activity. Using a type of binding reporter, loss-of-signal activity can be used to understand changes in the binding as they relate to the gene PPARG. Furthermore, this assay endpoint can be referred to as a primary readout, because the performed assay has only produced 1 assay endpoint. To generalize the intended target to other relatable targets, this assay endpoint is annotated to the nuclear receptor intended target family, where the subfamily is non-steroidal.
Binding assays used specific radioligands (tritiated, iodinated) with non-radioactive competitive displacement ligands in agonist or antagonist protocols (as indicated) and various reference compounds and inhibitors to titrate specific binding to receptors and transporters. Most enzyme assays (CYPs, kinases, phosphatases, proteases, HDACs) used recombinant protein and specific substrates (fluorescence mostly, some colorimetric and radioactive) and inhibitors, followed by a biochemical separation of substrate and product. All assays for the biochemical HTS were initially run in duplicate at a single concentration (10 uM for CYP450 assays and 25 uM for all others). […] Each assay was run with positive and negative controls, and concurrent controls on every plate. The follow-up (secondary) screen tested active chemical-pairs in concentration series, as well as a few additional assays not tested in the primary screen, some selected negative inactives, and several cases re-run in the concentration series for confirmatory purposes.
CC[C@H](NC(=O)c1cc(F)ccc1NS(=O)(=O)c1cccc2cccnc12)c1ccccc1 was tested, and the outcome was “inactive”. In the case of CCCCCCCCOC(=O)c1cc(O)c(O)c(O)c1, the AC50 is reported as 25 µM (active). In the case of O=c1c(-c2ccc(O)cc2)coc2cc(O)cc(O)c12, the AC50 is reported as 39.4 µM (active). In the case of O=C1CCC(C2CCCCC2)CC1, the outcome is reported as “inactive”. With Cc1oc2c(NC(=O)c3c(Cl)cccc3Cl)cccc2c1C(C)(C)O the outcome was “inactive”. With CCCCCc1ccc(N)cc1 the outcome was “inactive”. With CCCOC(=O)c1cc(O)c(O)c(O)c1 the outcome was “inactive”. In the case of CCCCOC(=O)c1ccc(O)cc1, the outcome is reported as “inactive”. In the case of CN1C(=O)N(c2ccccc2Br)Cc2cnc(Nc3ccc4c(c3)OCC(CO)O4)nc21 (stereo not drawn), the AC50 is reported as 25 µM (active). For CC1=CC(=O)/C(=C(/C)O)C(=O)O1, the outcome was “inactive”. For CCCCCCCC[Si](OCC)(OCC)OCC, the outcome was “inactive”. In the case of CC(C)(C)c1csc(-c2cc3cc(OCc4ccccc4CC(=O)O)ccc3o2)n1, the AC50 is reported as 0.00229 µM (active). CCCCCCCCCCCC[N+](C)(C)C was tested, and the outcome was “inactive”. O=CCCCC=O was tested, and the outcome was “inactive”. c1ccc2n[nH]nc2c1 was tested, and the outcome was “inactive”. c1ccc2ccccc2c1 was tested, and the outcome was “inactive”. With Cc1cc(F)ccc1-c1cc(N2CC[C@@H](O)[C@H]2CO)ncc1N(C)C(=O)C(C)(C)c1cc(C(F)(F)F)cc(C(F)(F)F)c1 the outcome was “inactive”. Cc1c2ccccc2c(C)c2c1ccc1ccccc12 was tested, and the outcome was “inactive”. In the case of CC(C)(O)c1ccc(CNC(=O)c2cccnc2Oc2ccc3nonc3c2)cc1, the outcome is reported as “inactive”. O=C(O)Cc1cc(I)c(Oc2ccc(O)c(I)c2)c(I)c1 was tested, and the outcome was “inactive”. With NCc1cccc(C2CCN(C(=O)c3ccc(C#Cc4ccccc4F)o3)CC2)c1 the AC50 was 5.98 µM (active). With O=C(O)c1ccccc1-n1cc(C(=O)O)c(=O)c2cc(Nc3c(F)cc(F)cc3Cl)c(Cl)cc21 the outcome was “inactive”. With Oc1ccc2ccccc2c1 the outcome was “inactive”. With CN(C)c1ccc(C(=C2C=CC(=[N+](C)C)C=C2)c2ccc(N(C)C)cc2)cc1 the AC50 was 1.4 µM (active). O=C1O[C@H]([C@@H](O)CO)C(O)=C1O was tested, and the outcome was “inactive”. With C[C@]12CC[C@@H]3c4ccc(O)cc4CC[C@H]3[C@@H]1CC[C@H]2O the outcome was “inactive”. CC1(C)NC(=O)N(c2ccc([N+](=O)[O-])c(C(F)(F)F)c2)C1=O was tested, and the outcome was “inactive”. For O=C(O)Cn1c(=O)n(Cc2ccc(Br)cc2F)c(=O)c2ccc(Cl)cc21, the AC50 was 42.4 µM (active).
